Molecules are shown by their SMILES. Inconclusive results are not listed. Calls of active or inactive are those of the source. How the source made its calls, unless noted: active means hit-call score of the fitted dose curve at least 0.9, where 1 is the maximum; inconclusive means response in the unintended direction; inactive means score below 0.9.

Read-out in test [1]: UDP glucuronosyltransferase (UGT1A1), UGT1A1 (gene 54658)
In words: LTEA_HepaRG_UGT1A1: Life Technologies and Expression Analysis (LTEA) Assay for UDP glucuronosyltransferase (UGT1A1) using HepaRG (AID 2283538; active means hit-call score of the fitted dose curve at least 0.9, where 1 is the maximum; inactive means score below 0.9). The settings on record: mRNA level, 48 h; actives raise or lower the signal. A digest of the protocol:
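Differentiated human HepaRG cells in serum-free induction medium were exposed in duplicate for 48 h to eight half-log concentrations up to 100 uM in 0.5% DMSO. UGT1A1 mRNA was quantified by TaqMan qRT-PCR, normalized to ACTB, GAPDH and POLR2A, and fitted bidirectionally against DMSO.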

Read-out in test [2]: UDP glucuronosyltransferase (UGT1A6), UGT1A6 (gene 54578)
Briefly: LTEA_HepaRG_UGT1A6: Life Technologies and Expression Analysis (LTEA) Assay for UDP glucuronosyltransferase (UGT1A6) using HepaRG (AID 2283539; active means hit-call score of the fitted dose curve at least 0.9, where 1 is the maximum; inactive means score below 0.9). The settings on record: mRNA level, 48 h; actives raise or lower the signal. A digest of the protocol: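 HepaRG, 48 h post-plating switch to serum-free induction medium; chemical 48 h, 100 uM top, half-log x8, duplicate, 0.5% DMSO. Phenobarbital 1mM induction control. UGT1A6 mRNA by TaqMan qRT-PCR; gain/loss fit vs DMSO.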

Read-out in test [3]: X-box binding protein 1 (XBP1), XBP1 (gene 7494)
In words: LTEA_HepaRG_XBP1: Life Technologies and Expression Analysis (LTEA) Assay for X-box binding protein 1 (XBP1) using HepaRG (AID 2283540; active means hit-call score of the fitted dose curve at least 0.9, where 1 is the maximum; inactive means score below 0.9). Particulars: mRNA level, 48 h; actives raise or lower the signal. An outline of the steps:
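Transcript levels of XBP1, measured by qRT-PCR and normalised to three housekeeping genes, were fitted bidirectionally relative to 0.5% DMSO controls. Human HepaRG cells received eight-point half-log dilutions from 100 uM for 48 h.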

A short description of test [4]: LTEA_HepaRG_LDH_cytotoxicity: Cytotoxicity Assessment in the Life Technologies and Expression Analysis (LTEA) Assay (AID 2283563). An outline of the steps:
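Cells were thawed and plated for 48 h. Medium was then replaced with serum-free induction medium. Chemicals (8 half-log points, maximum 100 uM, 0.5% DMSO) were added in duplicate for 48 h, after which spent medium was assayed for LDH.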

Test [5] addresses Cellular tumor antigen p53 (Homo sapiens) (UniProt P04637). Briefly: TOX21_p53_BLA_p2_ratio: Tox21 HCT-116 p53 Agonism Beta-lactamase Assay, Ratio, Phase 2 (AID 2283592). A digest of the protocol: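 HCT116 p53-bla; 4000 cells/well; 5 h pre-incubation; cpd in DMSO, 217-fold dilution; 16 h 37C/5% CO2; CCF4-AM 2 h RT; Ex 405, Em 460/530 ratio; DMSO = baseline; positive fitting direction.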

For test [6] the target is unchanged. In words: TOX21_p53_BLA_p3_ratio: Tox21 HCT-116 p53 Agonism Beta-lactamase Assay, Ratio, Phase 3 (AID 2283596). An outline of the steps:
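HCT116 p53-bla cells (4000/well) given compound in DMSO (217-fold dilution) after 5 h, incubated 16 h at 37C. CCF4-AM substrate 2 h at room temperature; 460/530 nm emission ratio, gain fitted against DMSO.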

The nature of test [7]: TOX21_p53_BLA_p4_viability: Viability Assessment in the Tox21 HCT-116 p53 Agonism Beta-lactamase Assay, Phase 4 (AID 2283597).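 Further: hits lower the luminescence signal meaning cytotoxicity.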 A digest of the protocol:
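Cells plated, 5 h pre-incubation; DMSO compounds pinned (217-fold dilution); 16 h, 37C/5% CO2; CCF4-AM 2 h RT; CellTiter-Glo 30 min RT; luminescence read.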

Test [8] concerns the target Cellular tumor antigen p53 (Homo sapiens) (UniProt P04637). Briefly: TOX21_p53_BLA_p5_ratio: Tox21 HCT-116 p53 Agonism Beta-lactamase Assay, Ratio, Phase 5 (AID 2283599). A digest of the protocol: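 HCT-116 cells carrying a p53-inducible beta-lactamase reporter were seeded at 4000 cells/well and dosed after 5 h with compound in DMSO (217-fold dilution). After 16 h at 37C, CCF4-AM substrate was added for 2 h, and the 460/530 nm emission ratio was scored as gain-of-signal versus DMSO.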

Test [9] in a line: Tanguay_ZF_120hpf_MORT_legacy: (Legacy) Oregon State University Tanguay Lab 120 Hour Post-fertilization zebrafish Assay for Mortality (AID 2283633). An outline of the steps:
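5D WT zebrafish, chorion removed 4 hpf; 1 embryo/well from 6 hpf; static exposure to 120 hpf, 28C, dark, sealed. Final DMSO 0.64%. Readout: binary mortality, brightfield, 24 + 120 hpf; DMSO as negative control.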

Test [10] in a line: Tanguay_ZF_120hpf_YSE_legacy: (Legacy) Oregon State University Tanguay Lab 120 Hour Post-fertilization zebrafish Assay for Yolk Sac Edema (AID 2283634).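 On AC50: actives raise the incidence of yolk sac edema above the DMSO baseline.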 A digest of the protocol: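 Dechorionate (pronase, 4 hpf) → place one 6 hpf embryo per well → static compound exposure, sealed and foil-covered, 28C, to 120 hpf → record yolk sac edema as present or absent. Final DMSO 0.64%.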

Test [11] can be described thus: Tanguay_ZF_120hpf_AXIS_legacy: (Legacy) Oregon State University Tanguay Lab 120 Hour Post-fertilization zebrafish Assay for Body Axis Malformation (AID 2283635).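 On AC50: potency for an increased fraction of larvae scored with body axis malformation.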 An outline of the steps: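 Chorion is removed with pronase at 4 hpf, then single 6 hpf embryos are dosed (final DMSO 0.64%) and held statically at 28C in sealed, foil-covered plates. At 120 hpf body axis malformation is recorded as present or absent.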

Test [12] can be described thus: Tanguay_ZF_120hpf_EYE_legacy: (Legacy) Oregon State University Tanguay Lab 120 Hour Post-fertilization zebrafish Assay for Eye Malformation (AID 2283636).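 Further: binary presence or absence of eye malformation scored by brightfield in 120 hpf larvae.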 An outline of the steps: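 Dechorionated wild-type Tropical 5D zebrafish embryos were exposed statically from 6 hpf, one per well, to 120 hpf at 28C in sealed, foil-covered plates with 0.64% DMSO. Eye malformation was scored present/absent by brightfield microscopy against DMSO controls.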

A short description of test [13]: Tanguay_ZF_120hpf_JAW_legacy: (Legacy) Oregon State University Tanguay Lab 120 Hour Post-fertilization zebrafish Assay for Jaw Malformation (AID 2283638).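 On AC50: active means more embryos with jaw malformation than DMSO controls.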 An outline of the steps: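 Steps: dechorionate 4 hpf embryos (pronase); plate 1/well at 6 hpf; add test chemical, 0.64% DMSO final; seal, cover, hold at 28C statically to 120 hpf; score jaw defect presence/absence microscopically. Dead embryos not scored.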

Test [14] is described as follows: Tanguay_ZF_120hpf_OTIC_legacy: (Legacy) Oregon State University Tanguay Lab 120 Hour Post-fertilization zebrafish Assay for Otic Vesicle Malformation (AID 2283639). An outline of the steps: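 Tropical 5D wild-type zebrafish embryos were exposed statically in sealed, foil-covered plates at 28C until 120 hpf, with 0.64% (vol/vol) DMSO final. Otic vesicle malformation was scored present/absent by brightfield microscopy, with DMSO as baseline.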

A short description of test [15]: TOX21_p53_BLA_p3_viability: Viability Assessment in the Tox21 HCT-116 p53 Agonism Beta-lactamase Assay, Phase 3 (AID 2283593).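 Further: cells exposed to compound for 16 h before reading.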 An outline of the steps: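 HCT-116 cells (4000/well) rested 5 h at 37C, then got DMSO compounds by pin tool (217-fold dilution) for 16 h at 37C, 5% CO2. After the bla read, CellTiter-Glo was added and luminescence read at 30 min, room temperature.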

A short description of test [16]: TOX21_p53_BLA_p5_viability: Viability Assessment in the Tox21 HCT-116 p53 Agonism Beta-lactamase Assay, Phase 5 (AID 2283600). An outline of the steps: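 4000 cells/well; 5 h pre-incubation; DMSO compounds pin-transferred, 217-fold dilution; 16 h, 37C/5% CO2; CCF4-AM 2 h RT; CellTiter-Glo 30 min RT; luminescence.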
A short description of test [17]: Tanguay_ZF_120hpf_SNOU_legacy: (Legacy) Oregon State University Tanguay Lab 120 Hour Post-fertilization zebrafish Assay for Snout Malformation (AID 2283637). An outline of the steps:
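Tropical 5D wild-type zebrafish embryos, dechorionated with pronase at 4 hpf, were exposed singly from 6 hpf to 120 hpf statically at 28C in 0.64% DMSO. Snout malformation was scored present/absent by brightfield microscopy, fitted against DMSO.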

Test [18] concerns the target Cellular tumor antigen p53 (Homo sapiens) (UniProt P04637). In words: TOX21_p53_BLA_p4_ratio: Tox21 HCT-116 p53 Agonism Beta-lactamase Assay, Ratio, Phase 4 (AID 2283601). A digest of the protocol: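 HCT116 cells carrying an inducible beta-lactamase reporter were plated at 4000 cells/well, rested 5 h, then exposed to compounds in DMSO (217-fold dilution) for 16 h at 37C. CCF4-AM substrate was loaded 2 h at room temperature; 460/530 nm emission ratio scored gain-of-signal versus DMSO.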

Test [19] is described as follows: TOX21_p53_BLA_p2_viability: Viability Assessment in the Tox21 HCT-116 p53 Agonism Beta-lactamase Assay, Phase 2 (AID 2283591).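 Further: compound exposure lasted 16 h at 37 °C; actives lower the ATP signal meaning cytotoxicity.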 A digest of the protocol:
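HCT-116 p53-bla cells (4000/well) rested 5 h at 37C, then received compounds in DMSO (217-fold dilution) for 16 h at 37C, 5% CO2. After the CCF4 read, CellTiter-Glo was added; ATP luminescence was read after 30 min at room temperature.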

The nature of test [20]: ATG_XTT_Cytotoxicity: Cytotoxicity Assessment in the Attagene TRANS-FACTORIAL HepG2 Assay (AID 2283584). A digest of the protocol:
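Cells: human HepG2, transiently transfected with MRTU reporter constructs. Exposure 24 h. Readout: XTT, cell number. Baseline/neg ctrl DMSO; loss-of-signal scored.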

Sequence of Cellular tumor antigen p53 (Homo sapiens) (P04637 whole entry, looked up): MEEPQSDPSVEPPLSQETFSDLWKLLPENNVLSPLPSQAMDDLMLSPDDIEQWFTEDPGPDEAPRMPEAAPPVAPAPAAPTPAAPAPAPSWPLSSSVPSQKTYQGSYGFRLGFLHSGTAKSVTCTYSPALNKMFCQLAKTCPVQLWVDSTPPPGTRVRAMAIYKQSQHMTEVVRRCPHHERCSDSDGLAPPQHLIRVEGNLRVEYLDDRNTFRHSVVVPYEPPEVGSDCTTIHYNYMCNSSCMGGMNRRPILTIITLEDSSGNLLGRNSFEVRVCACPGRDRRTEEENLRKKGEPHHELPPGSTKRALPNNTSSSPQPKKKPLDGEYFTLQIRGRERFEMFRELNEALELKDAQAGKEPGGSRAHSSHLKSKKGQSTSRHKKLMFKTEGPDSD

Regarding `CNC(=O)Oc1cccc2c1OC(C)(C)O2`, the compound was called inactive in test [1], in test [2], in [3], in test [4], in [5] and in test [6]. Further, the result in test [7], in test [8], in test [9], in test [10], in test [11] and in test [12] was inactive. The compound was called inactive in [13] and in test [14].

As for `CSc1nnc(C(C)(C)C)c(=O)n1N`, the AC50 (in general, the concentration giving half of the maximal activity seen) in test [1] is 9.92 µM (active). For the same compound, the outcome in [2], in test [3], in test [4], in [5], in [15] and in test [6] was inactive. Also, the compound was called inactive in test [7], in test [8], in test [16], in [9], in [10] and in test [11]. Further, the compound was classed as inactive in [12], in test [17], in test [13] and in [14].

With `CSc1nc(NC(C)C)nc(NC(C)C)n1`, the half-maximal activity concentration (AC50) in test [1] was 2.47 µM (active); in test [3] it was 50 µM (active). In addition, the compound was classed as inactive in test [2], in test [4], in test [5], in test [6], in test [16] and in test [9]. Moreover, the compound was classed as inactive in test [10], in test [11], in test [12], in [17], in test [13] and in test [14].

Turning to `CC(C)[C@H](C(=O)O[C@H](C#N)c1cccc(Oc2ccccc2)c1)c1ccc(Cl)cc1`, the AC50 in test [1] is 23.8 µM (active); in [10], 3.2 µM (active); in [11], 1.96 µM (active); in test [12], 2.82 µM (active); in test [17], 2.25 µM (active); in [13], 5.13 µM (active). Also, the outcome in test [2], in test [3], in test [4], in test [5], in test [15] and in test [7] was inactive. Moreover, the result in [8], in test [16], in test [18], in [9] and in test [14] was inactive.

As for `CN1COCN(Cc2cnc(Cl)s2)C1=N[N+](=O)[O-]`, the result in [1], in test [2], in test [3], in test [4], in [5] and in test [15] was inactive. The outcome in [8], in [18], in test [9], in test [10], in [11] and in test [12] was inactive. Also, the outcome in [17], in [13] and in [14] was inactive.

Consider `CNC(=O)ON=C(C)SC`, for which the compound was called inactive in [1], in test [2], in test [3], in test [4], in test [16] and in test [9]. Further, the compound was classed as inactive in test [10], in test [12] and in [14]. Further, the AC50 is 10.1 µM (active) in test [11] and 39.5 µM (active) in test [13].

With `S=C1NCCN1`, the call in test [1], in test [2], in test [3], in [4], in [19] and in test [5] was inactive. Also, the outcome in test [15], in test [6], in test [7], in [8], in [16] and in [18] was inactive. Also, the outcome in test [10], in test [11], in test [12] and in [14] was inactive.

As to `C#CCC1=C(C)C(OC(=O)C2C(C=C(C)C)C2(C)C)CC1=O` (stereo unspecified), the compound was classed as inactive in test [1], in test [2], in test [4], in test [20], in [15] and in [6]. The call in test [7], in test [8], in test [16], in test [18], in test [9] and in test [10] was inactive. The compound was classed as inactive in [12], in test [13] and in test [14]. Moreover, the AC50 in test [19] is 45.8 µM (active); in [5] it was 86.7 µM (active).

These data come from PubChem BioAssay (EPA / NIEHS).
